Results from the supplement of paper PMC11732987, “Enantioselective OTUD7B fragment discovery through chemoproteomics screening and high-throughput optimisation” (Communications Chemistry, 2025).

Tests used:
Assay in all cases: log2 ratio of Biotin-Ahx-Ub-VS probe labelling (fragment/DMSO); higher = less target engagement (more negative = stronger competition), active = hit call of the paper (q ≤ 0.05, log2 ratio ≤ -1)
Settings in all cases: compound concentration: 200 uM; treatment time: 3 h
ALG13 = molecular target: T1, ALG13 (UniProt Q9NP73)
T1 sequence (whole entry): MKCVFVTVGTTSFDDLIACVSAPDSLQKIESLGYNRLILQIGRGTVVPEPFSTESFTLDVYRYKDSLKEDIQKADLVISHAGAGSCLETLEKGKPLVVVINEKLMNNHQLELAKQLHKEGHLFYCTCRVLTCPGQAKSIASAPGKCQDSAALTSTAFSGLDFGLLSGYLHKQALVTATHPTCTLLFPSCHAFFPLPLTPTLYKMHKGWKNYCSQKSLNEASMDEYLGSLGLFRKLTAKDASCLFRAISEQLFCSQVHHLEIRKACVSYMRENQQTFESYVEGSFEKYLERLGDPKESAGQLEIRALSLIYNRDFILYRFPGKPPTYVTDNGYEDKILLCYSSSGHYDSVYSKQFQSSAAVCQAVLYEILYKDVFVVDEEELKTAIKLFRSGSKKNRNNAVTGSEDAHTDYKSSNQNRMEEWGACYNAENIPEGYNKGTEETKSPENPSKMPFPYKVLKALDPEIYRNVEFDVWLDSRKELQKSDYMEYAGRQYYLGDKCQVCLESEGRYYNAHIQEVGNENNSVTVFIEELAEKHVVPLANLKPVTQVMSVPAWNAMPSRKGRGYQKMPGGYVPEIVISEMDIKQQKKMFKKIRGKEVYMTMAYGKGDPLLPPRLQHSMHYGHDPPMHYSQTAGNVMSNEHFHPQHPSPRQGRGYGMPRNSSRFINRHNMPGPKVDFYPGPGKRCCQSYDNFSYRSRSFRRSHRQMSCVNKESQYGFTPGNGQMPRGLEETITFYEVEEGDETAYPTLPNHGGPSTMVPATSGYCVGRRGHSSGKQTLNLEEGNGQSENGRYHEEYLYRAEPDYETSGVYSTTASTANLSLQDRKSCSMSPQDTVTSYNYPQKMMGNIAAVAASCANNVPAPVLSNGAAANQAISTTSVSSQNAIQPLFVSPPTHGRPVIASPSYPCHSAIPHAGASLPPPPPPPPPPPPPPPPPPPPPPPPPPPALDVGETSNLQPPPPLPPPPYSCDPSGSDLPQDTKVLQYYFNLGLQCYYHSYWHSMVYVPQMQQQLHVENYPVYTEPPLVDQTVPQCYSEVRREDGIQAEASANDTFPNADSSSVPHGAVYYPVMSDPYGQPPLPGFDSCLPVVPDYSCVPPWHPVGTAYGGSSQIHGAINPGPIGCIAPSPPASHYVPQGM
Method in brief: (§1)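 Each value is an average log2 ratio of fragment to vehicle, tested by unpaired t-test. The underlying Spectronaut label-free quantities were global-median-normalised, and only proteins with ≥2 unique peptides were included. Triplicate HEK293T lysate samples (495 µg) were exposed to fragment at 200 µM or vehicle for 3 h, then to Biotin-Ahx-Ub-VS at 0.5 µM final for 1 h, before NeutrAvidin enrichment of labelled DUBs, LysC and trypsin digestion, and diaPASEF LC-MS/MS.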

ATXN3 = ATXN3 (UniProt P54252)
ATXN3, sequence (P54252 whole entry): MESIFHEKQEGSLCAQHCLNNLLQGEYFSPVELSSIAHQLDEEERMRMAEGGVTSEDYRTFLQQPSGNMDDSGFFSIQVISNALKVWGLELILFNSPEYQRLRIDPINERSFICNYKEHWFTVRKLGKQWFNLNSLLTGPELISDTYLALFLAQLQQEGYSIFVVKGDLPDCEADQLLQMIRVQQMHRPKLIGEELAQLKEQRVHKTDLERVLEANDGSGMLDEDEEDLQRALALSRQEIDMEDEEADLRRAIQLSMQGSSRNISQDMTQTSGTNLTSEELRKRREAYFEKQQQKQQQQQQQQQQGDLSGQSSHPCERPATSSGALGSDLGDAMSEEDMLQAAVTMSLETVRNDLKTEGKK
Method in brief: as §1

BAP1 = molecular target: T2, BAP1 (UniProt Q92560)
T2 sequence (whole entry): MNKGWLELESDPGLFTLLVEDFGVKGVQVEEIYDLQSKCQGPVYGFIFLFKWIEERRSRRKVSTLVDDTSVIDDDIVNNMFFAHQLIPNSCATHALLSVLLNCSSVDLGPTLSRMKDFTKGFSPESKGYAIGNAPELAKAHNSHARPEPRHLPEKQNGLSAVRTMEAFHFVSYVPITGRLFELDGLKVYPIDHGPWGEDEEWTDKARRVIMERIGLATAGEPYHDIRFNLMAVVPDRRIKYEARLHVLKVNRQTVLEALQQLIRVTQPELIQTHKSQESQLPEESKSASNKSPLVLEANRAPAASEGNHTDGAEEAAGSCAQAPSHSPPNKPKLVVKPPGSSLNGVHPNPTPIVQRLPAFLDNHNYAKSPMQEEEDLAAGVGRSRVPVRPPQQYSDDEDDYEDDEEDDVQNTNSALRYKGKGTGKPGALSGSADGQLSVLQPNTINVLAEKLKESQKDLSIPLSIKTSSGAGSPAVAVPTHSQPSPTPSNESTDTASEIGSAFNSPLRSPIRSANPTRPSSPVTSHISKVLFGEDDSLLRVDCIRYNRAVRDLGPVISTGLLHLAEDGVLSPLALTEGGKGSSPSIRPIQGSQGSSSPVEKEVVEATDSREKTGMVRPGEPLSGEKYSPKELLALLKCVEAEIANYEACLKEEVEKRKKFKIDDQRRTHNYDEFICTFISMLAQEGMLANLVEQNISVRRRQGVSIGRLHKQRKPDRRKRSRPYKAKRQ
Method in brief: as §1

EIF3F = EIF3F (UniProt O00303)
EIF3F, sequence (O00303 whole entry): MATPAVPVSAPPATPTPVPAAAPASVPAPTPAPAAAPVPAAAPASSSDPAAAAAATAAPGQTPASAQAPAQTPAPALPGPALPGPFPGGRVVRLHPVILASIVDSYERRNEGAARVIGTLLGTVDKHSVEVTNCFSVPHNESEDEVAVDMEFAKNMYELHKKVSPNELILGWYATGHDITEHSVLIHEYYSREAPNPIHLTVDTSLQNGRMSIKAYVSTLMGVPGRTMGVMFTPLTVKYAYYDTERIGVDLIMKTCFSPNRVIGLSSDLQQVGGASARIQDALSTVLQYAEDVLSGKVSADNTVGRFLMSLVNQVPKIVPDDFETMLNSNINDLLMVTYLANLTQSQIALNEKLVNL
Method in brief: as §1

EIF3H = EIF3H (UniProt O15372)
EIF3H, sequence (O15372 whole entry): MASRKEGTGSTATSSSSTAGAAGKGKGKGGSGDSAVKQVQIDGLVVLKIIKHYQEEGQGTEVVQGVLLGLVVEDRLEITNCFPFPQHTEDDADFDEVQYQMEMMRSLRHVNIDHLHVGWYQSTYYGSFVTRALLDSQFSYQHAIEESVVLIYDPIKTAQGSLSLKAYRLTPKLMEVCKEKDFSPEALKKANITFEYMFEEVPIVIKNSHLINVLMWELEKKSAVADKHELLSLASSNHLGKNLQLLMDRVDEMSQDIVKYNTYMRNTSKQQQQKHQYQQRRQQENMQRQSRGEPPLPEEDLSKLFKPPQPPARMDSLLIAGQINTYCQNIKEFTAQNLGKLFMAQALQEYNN
Method in brief: as §1

FAM105A = molecular target: T3, FAM105A (UniProt Q9NUU6)
T3 sequence (whole entry): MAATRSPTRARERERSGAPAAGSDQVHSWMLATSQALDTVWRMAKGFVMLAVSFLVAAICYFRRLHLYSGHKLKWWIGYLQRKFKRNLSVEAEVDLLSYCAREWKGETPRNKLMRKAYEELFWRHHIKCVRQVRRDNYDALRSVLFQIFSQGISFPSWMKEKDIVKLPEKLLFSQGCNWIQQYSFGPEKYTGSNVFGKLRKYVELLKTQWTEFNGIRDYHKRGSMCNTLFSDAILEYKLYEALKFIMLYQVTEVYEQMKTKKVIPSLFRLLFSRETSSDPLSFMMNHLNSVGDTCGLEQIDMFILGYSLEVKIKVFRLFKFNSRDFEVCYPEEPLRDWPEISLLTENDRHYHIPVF
Method in brief: as §1

OTUB1 = OTUB1 (UniProt Q96FW1)
OTUB1, sequence (Q96FW1 whole entry): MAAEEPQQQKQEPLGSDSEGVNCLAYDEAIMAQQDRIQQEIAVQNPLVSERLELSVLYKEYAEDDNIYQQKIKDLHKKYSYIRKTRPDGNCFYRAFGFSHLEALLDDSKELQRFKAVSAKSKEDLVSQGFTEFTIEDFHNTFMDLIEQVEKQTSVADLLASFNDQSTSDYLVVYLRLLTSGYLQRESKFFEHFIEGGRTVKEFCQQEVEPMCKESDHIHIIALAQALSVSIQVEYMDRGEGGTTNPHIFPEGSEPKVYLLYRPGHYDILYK
Method in brief: as §1

OTUD4 = molecular target: T4, OTUD4 (UniProt Q01804)
T4 sequence (whole entry): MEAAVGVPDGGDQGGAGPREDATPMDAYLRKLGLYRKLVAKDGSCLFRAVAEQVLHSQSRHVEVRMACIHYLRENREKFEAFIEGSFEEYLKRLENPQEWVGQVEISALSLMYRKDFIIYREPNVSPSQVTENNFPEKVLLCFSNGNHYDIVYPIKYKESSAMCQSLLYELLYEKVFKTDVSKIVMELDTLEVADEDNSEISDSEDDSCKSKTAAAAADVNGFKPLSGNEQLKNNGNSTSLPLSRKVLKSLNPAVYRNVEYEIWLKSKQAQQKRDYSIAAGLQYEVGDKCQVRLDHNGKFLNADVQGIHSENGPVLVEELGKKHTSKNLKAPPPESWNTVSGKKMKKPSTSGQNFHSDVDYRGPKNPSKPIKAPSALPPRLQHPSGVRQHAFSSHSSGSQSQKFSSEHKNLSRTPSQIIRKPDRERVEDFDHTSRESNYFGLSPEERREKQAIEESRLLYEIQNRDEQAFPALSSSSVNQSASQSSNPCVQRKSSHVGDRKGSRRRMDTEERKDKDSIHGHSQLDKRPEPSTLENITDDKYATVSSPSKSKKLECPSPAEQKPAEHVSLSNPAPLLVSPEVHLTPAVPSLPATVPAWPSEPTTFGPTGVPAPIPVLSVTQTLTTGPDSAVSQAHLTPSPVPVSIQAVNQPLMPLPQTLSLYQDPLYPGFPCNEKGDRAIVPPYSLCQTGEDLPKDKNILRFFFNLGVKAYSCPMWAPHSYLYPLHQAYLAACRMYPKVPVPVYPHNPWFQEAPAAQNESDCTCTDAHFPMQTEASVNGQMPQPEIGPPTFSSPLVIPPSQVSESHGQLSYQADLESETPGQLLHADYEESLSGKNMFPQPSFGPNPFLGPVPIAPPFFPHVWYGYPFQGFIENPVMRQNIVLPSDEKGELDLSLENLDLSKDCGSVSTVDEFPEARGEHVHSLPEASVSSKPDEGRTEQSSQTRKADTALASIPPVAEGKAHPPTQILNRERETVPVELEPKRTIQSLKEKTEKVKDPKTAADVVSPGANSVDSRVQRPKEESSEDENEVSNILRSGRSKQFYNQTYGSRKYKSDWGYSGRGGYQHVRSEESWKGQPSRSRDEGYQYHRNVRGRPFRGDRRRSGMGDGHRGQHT
Method in brief: as §1

OTUD5 = molecular target: T5, OTUD5 (UniProt Q96G74)
T5 sequence (whole entry): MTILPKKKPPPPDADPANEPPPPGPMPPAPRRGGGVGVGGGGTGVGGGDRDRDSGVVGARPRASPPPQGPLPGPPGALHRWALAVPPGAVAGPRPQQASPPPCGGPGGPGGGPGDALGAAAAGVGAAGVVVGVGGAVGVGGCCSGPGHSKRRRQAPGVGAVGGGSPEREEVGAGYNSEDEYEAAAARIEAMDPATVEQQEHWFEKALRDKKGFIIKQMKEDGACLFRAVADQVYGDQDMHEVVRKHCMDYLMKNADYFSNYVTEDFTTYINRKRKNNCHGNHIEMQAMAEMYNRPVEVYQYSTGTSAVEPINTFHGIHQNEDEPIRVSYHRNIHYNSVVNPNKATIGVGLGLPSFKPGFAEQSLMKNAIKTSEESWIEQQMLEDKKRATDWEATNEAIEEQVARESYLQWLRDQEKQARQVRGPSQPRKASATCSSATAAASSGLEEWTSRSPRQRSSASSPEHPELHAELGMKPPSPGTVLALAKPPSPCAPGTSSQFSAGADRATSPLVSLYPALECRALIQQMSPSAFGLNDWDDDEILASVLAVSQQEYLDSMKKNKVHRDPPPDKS
Method in brief: as §1

Measured: log2 ratio of Biotin-Ahx-Ub-VS probe labelling

COc1cccc(CN(C)C(=O)CCl)c1
inactive: ALG13 -0.0162 | ATXN3 -0.781 | EIF3F 0.0528 | EIF3H -0.0896 | FAM105A -0.419 | OTUB1 0.00861 | OTUD4 -0.462 | OTUD5 -0.999
active: BAP1 -2.68
